In PubChem BioAssay AID1645886 (National Center for Advancing Translational Sciences (NCATS), 2021) one finds Potency and activity, negative = inhibition data, which are given here for 65 molecules.

About 260 (1.6%) of roughly 16,000 compounds were called active. Entries that show only a call come without a potency. Another 14% or so got no clear call; they are omitted. The sample as a whole holds a higher share of actives than the screen did. A number with no mark means an inactive call. Calls follow the shape of the dose curve; as a rule, active = well fitted inhibition curve with a large enough effect; inconclusive = small, poorly fitted or top-dose-only effect; inactive = no such curve, though single readings can be large or run the other way.
Potency is read from the fitted curve at half-maximal effect.

Sequence of Rap guanine nucleotide exchange factor 4 (Homo sapiens) (Q8WZA2 whole entry, looked up): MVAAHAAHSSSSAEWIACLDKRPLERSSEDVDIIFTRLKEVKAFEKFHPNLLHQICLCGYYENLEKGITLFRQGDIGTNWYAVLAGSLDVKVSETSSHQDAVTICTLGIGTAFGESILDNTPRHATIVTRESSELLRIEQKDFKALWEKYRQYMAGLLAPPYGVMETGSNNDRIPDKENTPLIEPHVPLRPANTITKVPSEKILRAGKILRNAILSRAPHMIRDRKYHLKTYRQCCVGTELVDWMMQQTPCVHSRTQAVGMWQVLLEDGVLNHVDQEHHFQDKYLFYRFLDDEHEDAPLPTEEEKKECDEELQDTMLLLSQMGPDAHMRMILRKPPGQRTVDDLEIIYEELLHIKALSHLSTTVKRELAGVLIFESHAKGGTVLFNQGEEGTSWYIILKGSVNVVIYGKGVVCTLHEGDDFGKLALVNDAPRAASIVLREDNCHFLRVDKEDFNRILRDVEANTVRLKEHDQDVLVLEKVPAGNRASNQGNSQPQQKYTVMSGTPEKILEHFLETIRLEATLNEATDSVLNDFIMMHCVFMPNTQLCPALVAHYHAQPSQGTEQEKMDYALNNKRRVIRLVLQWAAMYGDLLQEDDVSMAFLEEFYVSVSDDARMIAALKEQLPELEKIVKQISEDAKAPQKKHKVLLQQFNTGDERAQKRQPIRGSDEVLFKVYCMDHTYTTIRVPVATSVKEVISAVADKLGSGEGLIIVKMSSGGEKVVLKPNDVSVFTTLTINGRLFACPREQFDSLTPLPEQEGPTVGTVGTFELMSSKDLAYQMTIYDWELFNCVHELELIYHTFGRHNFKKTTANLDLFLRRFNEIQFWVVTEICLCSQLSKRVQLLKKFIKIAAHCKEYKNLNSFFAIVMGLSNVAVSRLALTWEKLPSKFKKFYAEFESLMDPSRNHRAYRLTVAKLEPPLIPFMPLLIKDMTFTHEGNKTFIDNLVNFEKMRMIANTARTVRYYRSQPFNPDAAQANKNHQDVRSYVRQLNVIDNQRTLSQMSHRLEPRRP

For the assay, the target named is Rap guanine nucleotide exchange factor 4 (Homo sapiens) (UniProt Q8WZA2). Nature of the assay: Validation qHTS for antagonist of cAMP-regulated guanine nucleotide exchange factor 4 (EPAC2). Also: nearly all actives have a fitted effect of over 40% in size. Particulars: EPAC2 Rap1B BODIPY-GDP exchange, fluorescence; series mostly up to 112 µM. The source says:
Principle Investigator: Xiaodong Cheng Ph.D. The University of Texas Medical Branch, […], TX MLPCN Grant: NS066510 In multi-cellular eukaryotic organisms, the effects of cAMP are transduced by two ubiquitously-expressed intracellular cAMP receptors, the classic protein kinase A/cAMP-dependent protein kinase (PKA/cAPK) and the more recently discovered exchange protein directly activated by cAMP/cAMP-regulated guanine nucleotide exchange factor (EPAC/cAMP-GEF). Both PKA and EPAC are ubiquitously expressed in all tissues, and an increase in intracellular cAMP levels will lead to the activation of both PKA and EPAC. Therefore, careful dissections of the individual role and relative contribution of EPAC and PKA within the overall cAMP signaling in various model systems are critical for further elucidating the mechanism of cAMP signaling. To date no EPAC-specific antagonists and agonist, as well as isoform-specific agonists have been reported, and developing EPAC-specific pharmacological probes to determine the physiological functions that EPAC play in the overall cAMP-mediated signaling remains a major challenge within the research field. Furthermore, identified regulators of EPAC may lead to new mechanism-based therapeutic strategies specifically targeting the EPAC / cAMP-signaling components as EPAC has been implicated to play important roles in major human pathological conditions such as diabetes, heart disease, and cancer. This qHTS will be used to screen the Molecular Libraries Small Molecule Repository (MLSMR) as a concentration-titration series using the NCGC unique quantitative screening (qHTS) platform to find activators for EPAC1. In addition, this assay will also be used as a counterscreen for the EPAC2 qHTS. This fluorescent based assay is developed and validated for EPAC1 that measures exchange using EPAC effector Rap1 complex with BODIPY-GDP, a GDP analog with a tethered fluorophores. Activators are identified by monitoring the change in fluorescence signal as the exchanged free BODIPY-GDP has a reduced fluorescence compared to Rap1-bound BODIPY-GDP. Increase in signal (activation) is the desired outcome for the EPAC1 agonist while no activity in this assay is desired for the EPAC2 agonist counterscreen. Reference: [1] de Rooij, J., Zwartkruis, F. J., Verheijen, M. H., Cool, R. H., Nijman, S. M., Wittinghofer, A., and Bos, J.L. (1998) Nature 396, 474-477.
Briefly, three uL of reagents (100 nM EPAC2, 250 nM RAP1B-BODIPY-GDP, 50 uM GDP) were dispensed into a 1536-well Greiner black solid-bottom medium binding assay plate. Controls and test compounds (23 nL) were transferred to the plate via a Kalypsys pin tool equipped with a 1536-pin array. The plates were centrifuged at 1,000 rpm for 15 seconds followed by 5 minute incubation at room temperature. The assay plates were read at 5 minute intervals for 30 minutes in the ViewLux plate reader using 480nm excitation and 540nm emission filters. The results were normalized to the agonist positive control of 6.5 mM cAMP.
(In qHTS, concentration-response curves come from the screen itself.)
With `Cc1cccc(CNc2ccnc(-c3cccnc3)n2)c1`, the Potency entry was “inactive”.
Turning to `COCCn1c(=O)c(CCc2ccccc2)nc2cnc(N3CCNCC3)nc21`, the Potency result was “inactive”.
With `Cc1cc(-c2ccnc(-n3ncc(C(=O)NCCc4ccncc4)c3C)n2)c(C)s1`, the Potency result was “inactive”.
Turning to `O=c1c(-c2ccc(F)cc2)nc2cnc(N3CCNCC3)nc2n1Cc1cccs1`, the Potency entry was “inactive”.
For the molecule `c1ccc2c(Nc3ccncc3)nc(-c3ccoc3)nc2c1`, the Potency result is “inactive”.
The same measure, in the same setting: with `Cc1ccc(-c2ncc(Cl)cc2-c2ccc(S(C)(=O)=O)cc2)cn1` the entry was “inactive”.
Take `Cc1c(O)cc2c(c1C)O[C@](C)(CCC[C@H](C)CCC[C@H](C)CCCC(C)C)CC2`: the Potency entry is “inactive”.
Still for that read-out and setting: then `COCCn1c(=O)c(CCc2ccccc2)nc2cncnc21`, with “inactive”.
Turning to `C[N+](C)(C)CCCCCNCC12CC3CC(CC(C3)C1)C2`, the Potency result is “inactive”.
Regarding `COc1cccc(Nc2ncc3ncc(=O)n(C4CC4)c3n2)c1`, the Potency entry was “inactive”.
Still for that read-out and setting: with `Nc1ccccc1N` the entry was “inactive”; with `COc1cccc(Cn2c(=O)c(-c3ccccc3)nc3cnc(OC)nc32)c1`, “inactive”.
For the molecule `O=C(c1ccco1)N1CCC2(CC1)CCN(c1ncccn1)CC2`, the Potency entry is “inactive”.
As to `COCCNc1cc(-c2c(C)noc2C)ncn1`, the Potency result was “inactive”.
As for `CCc1noc(C)c1C(=O)NCCN1Cc2cc(OC)ccc2OC(CC)C1` (stereo not given), the Potency result was “inactive”.
As to `COc1cc(=O)n2c(c1C(=O)NCc1ccco1)CCN(Cc1ccccc1)CC2`, the Potency result is “inactive”.
Consider `c1ccc2cc(C3=NCCN3)ccc2c1`, for which the Potency result was “inactive”.
The same measure, in the same setting: with `CC1(C)C=CC(=O)[C@]2(C)C1CC(=O)[C@]1(C)C2CC[C@@]2(C)C(c3ccoc3)OC(=O)C3OC321` (stereo not given in full) the entry was “inactive”; with `Cc1ncc2c(c1CNS(=O)(=O)N(C)C)CCN(C(=O)c1ccccc1F)C2`, “inactive”.
Regarding `CC(=O)OCC(=O)[C@@]1(O)CCC2C3CCC4=CC(=O)CC[C@]4(C)C3C(=O)C[C@]21C` (stereo not given in full), the Potency result is “inactive”.
On the same count and under the same terms, with `Cc1cccc(CNc2cc(-c3ccccc3Cl)ncn2)c1` the entry was “inactive”.
As for `COc1ccc(-n2c(CNC(=O)c3cc(C(F)(F)F)ccc3Cl)nnc2SC)cc1`, the Potency entry was “inactive”.
On to `COc1ncc2nc(-c3ccc(Cl)cc3)c(=O)n(-c3ccccc3)c2n1`, for which the Potency entry is “inactive”.
As for `CC(=O)O[C@H]1CC[C@@]2(C)C(=CC[C@@H]3[C@@H]2CC[C@]2(C)C(c4cccnc4)=CC[C@@H]32)C1`, the Potency entry is “inactive”.
The same measure, in the same setting: then `Cn1nccc1C(=O)NCC1CCC2(CCN(Cc3c(O)ccc4ccccc34)CC2)O1` (stereo not given), with “inactive”; and `CN(C)c1ccc(/C=C/c2c3ccccc3nc3ccccc23)cc1`, with “inactive”; and `Cc1ccc2c(C)nc(N3CCCC(C(=O)NC(C)(C)CO)C3)nc2c1` (stereo not given), with “inactive”.
As to `C=C1O[C@@](CO)(n2cnc3c(N)ncnc32)[C@H](O)[C@@H]1O`, the Potency result is “inactive”.
Still for that read-out and setting: then `COc1ccccc1N1CCN(C[C@@H]2CN3C(=O)N(C)c4ccccc4C3=N2)CC1`, with “inactive”.
Still for that read-out and setting: then `COc1ccccc1C1CN(Cc2ccccc2O)Cc2ccccc2O1` (stereo not given), with “inactive”; and `COCC1CCCN(Cc2ccc3c(c2)CN(C(=O)c2ccnn2C)CCO3)C1` (stereo not given), with “inactive”; and `COC(=O)CC1C(C)(C)C(OC(C)=O)C2CC3=C4CC(=O)OC(c5ccoc5)[C@]4(C)CCC3[C@@]1(C)C2=O` (stereo not given in full), with “inactive”.
For `O=C1CCC[C@@H]2C[C@@]3(C[C@@H]4CCN1[C@H]24)Nc1ccccc1NC3=NCc1ccccc1`, the Potency result was “inactive”.
On the same count and under the same terms, then `CC(C)[C@@H]1NC(=O)[C@H](Cc2ccccc2)NC(=O)[C@@H](CC(=O)O)NC(=O)CNC(=O)[C@H](CCCNC(=N)N)NC1=O`, with “inactive”.
Same read-out and setting: then `CC(=O)N1CCC2(CCCN(Cc3ccc(C#N)cc3)C2)CC1`, with “inactive”; and `Cc1cnc(-n2ncc(C(=O)N3CCN(C(C)C)CC3)c2-c2ccco2)nc1-c1ccc(F)cc1`, with “inactive”.
For `Cc1nc2cnc(N3CCNCC3)nc2n(Cc2ccc(F)cc2)c1=O`, the Potency result was “inactive”.
Turning to `CS(=O)(=O)N1CCC2(CC1)CN(Cc1cc(C(F)(F)F)cc(C(F)(F)F)c1)C2`, the Potency result is “inactive”.
As to `COc1ccc(C(=O)N2CCC3(CCCN(C(c4ccccc4)c4ccccc4)C3)CC2)cc1`, the Potency entry is “inactive”.
On the same count and under the same terms, with `CC[N+](C)(CC)CCC[n+]1c(-c2ccccc2)c2cc(N)ccc2c2ccc(N)cc21` the figure was 50.1 µM (active); with `CC(=O)/C(C)=N\O`, “inactive”.
On the same count and under the same terms, then `CN(C)c1ncc2nc(-c3ccc(F)cc3)c(=O)n(Cc3ccc(F)cc3)c2n1`, with “inactive”.
Still for that read-out and setting: with `Cc1cccc(CNC(=O)c2cnn(-c3nccc(-c4ccccc4F)n3)c2C2CC2)n1` the entry was “inactive”; with `COc1ccc(C(=O)N2CCC[C@@]3(CCN(C(=O)NC(C)C)C3)C2)cc1`, “inactive”.
Regarding `O=S(=O)(c1ccccc1)N1CCC2(CC1)CN(Cc1nccs1)C2`, the Potency result was “inactive”.
In the case of `c1cncc(CNc2ccnc(-c3ccc4c(c3)OCO4)n2)c1`, the Potency entry is “inactive”.
Take `CCCC1C(=O)N2C(N(C)C)=Nc3ccc(C)cc3N2C1=O` (stereo not given): the activity, negative = inhibition was -16.8% [at 56.6 µM].
As for `O=C(O)CCCc1ccccc1`, the Potency entry was “inactive”.
On the same count and under the same terms, then `CC(C)c1cnc(NC(=O)Cc2ccccc2)s1`, with “inactive”; and `CNc1ncnc2ccc(-c3cccc(NS(C)(=O)=O)c3)cc12`, with “inactive”.
Turning to `O=C(c1cnccn1)N1CCC[C@@]2(CCN(Cc3ccncc3)C2)C1`, the Potency result was “inactive”.
Still for that read-out and setting: with `CCn1ccnc1C[C@@H]1COc2ccccc2O1` the figure was 20 µM (active); with `COc1ccc(CCCOC(Cn2ccnc2)c2ccc(OC)cc2)cc1` (stereo not given), “inactive”.
The same measure, in the same setting: then `COCCNc1ncnc2ccc(-c3ccccc3CN(C)C)cc12`, with “inactive”; and `COCCn1c(=O)c(-c2cccs2)nc2cncnc21`, with “inactive”; and `C/C=C(/C)C(=O)OC1Cc2c(ccc3ccc(=O)oc23)OC1(C)C` (stereo not given), with “inactive”.
For `O=c1ccn([C@@H]2O[C@H](COP(=O)(O)OP(=O)(O)OP(=O)(O)O)[C@@H](O)[C@H]2O)c(=O)[nH]1`, the Potency result is “inactive”.
Regarding `O=S(O)CNc1ccc(S(=O)(=O)c2ccc(NCS(=O)O)cc2)cc1`, the Potency result is “inactive”.
Consider `Cc1cnc(CNc2nc(-c3cccnc3)nc3ccccc23)cn1`, for which the Potency result was “inactive”.
`CC(C)N1C[C@@H](NCc2ccccc2O)C[C@H]1C(=O)N1CCN(c2cccc(C(F)(F)F)c2)CC1`: the Potency result was “inactive”.
`O=C(c1cccc(Cn2cccn2)c1)N1CCOc2c(cc(-c3csc4ccccc34)cc2OC2CCOC2)C1` (stereo not given): the Potency result is “inactive”.
In the case of `O=C(c1csnn1)N1CCC[C@@]2(CCN(Cc3nccs3)C2)C1`, the Potency result was “inactive”.
The same measure, in the same setting: then `Cc1c(O)cc(O)c2c(=O)c(-c3ccc(O)cc3)coc12`, with “inactive”; and `O=c1c(-c2ccc(F)cc2)nc2cncnc2n1-c1ccccc1`, with “inactive”.
Still for that read-out and setting: then `CCC1(C2CCN(C(=O)c3cccc(F)c3F)CC2)NC(=O)N(CCc2scnc2C)C1=O` (stereo not given), with “inactive”.
